According to PubChem BioAssay (EPA / NIEHS):
“And” between values parts separate entries of the source, which are not always exact repeats. Identical values can stand only once. Some compounds were tested as several samples or in several runs, with calls that do not always agree. The source made the active and inactive calls. How the source made its calls: active means hit-call score of the fitted dose curve at least 0.9, where 1 is the maximum; inactive means score below 0.9.

What was measured:
[1] = read-out: Intercellular Adhesion Molecule 1 (ICAM1), ICAM1 (gene 3383); assay: BSK_BF4T_ICAM1: BioMAP Diversity Plus: BF4T Assay for Intercellular Adhesion Molecule 1 (ICAM1) Biomarker Activity (AID 2284260); conditions: primary human bronchial epithelial cells with fibroblasts
In short: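 ICAM-1 levels measured by ELISA after 24 h chemical treatment of bronchial epithelial cell/dermal fibroblast co-cultures, read against DMSO baseline. Overt cytotoxicity checked in parallel cultures by sulforhodamine B staining.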

[2] = read-out: Interleukin-8 (IL8), CXCL8 (gene 3576); assay: BSK_MyoF_IL8: BioMAP Diversity Plus: MyoF Assay for Interleukin-8 (IL8) Biomarker Activity (AID 2284261); conditions: primary human lung fibroblasts
In short: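 Lung fibroblasts (human primary) → chemical exposure → 24 h → IL-8 measured by ELISA. Signal increase scored versus DMSO control.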

[3] = read-out: Interleukin-8 (IL8), CXCL8 (gene 3576); assay: BSK_BF4T_IL8: BioMAP Diversity Plus: BF4T Assay for Interleukin-8 (IL8) Biomarker Activity (AID 2284263); conditions: primary human bronchial epithelial cells with fibroblasts
In short: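 Human bronchial epithelial cells with dermal fibroblasts co-culture; IL-8 measured by ELISA 24 hours after dosing, fitted vs DMSO. Cytotoxicity tracked in parallel cultures by SRB total-protein staining.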

[4] = read-out: Interleukin-1 alpha (IL1a), IL1A (gene 3552); assay: BSK_BF4T_IL1a: BioMAP Diversity Plus: BF4T Assay for Interleukin-1 alpha (IL1a) Biomarker Activity (AID 2284264); conditions: primary human bronchial epithelial cells with fibroblasts
In short: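 ELISA read-out of IL-1α from bronchial epithelial cell/dermal fibroblast co-cultures 24 h after compound addition. Increases scored against DMSO negative control. Cytotoxicity monitored by sulforhodamine B staining of parallel cultures.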

Decorin, DCN (gene 1634) = assay: BSK_MyoF_Decorin: BioMAP Diversity Plus: MyoF Assay for Decorin Biomarker Activity (AID 2284265); conditions: primary human lung fibroblasts
In short: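 ELISA readout of decorin, 24 h post-dosing; primary human lung fibroblast (MyoF) culture; gain-of-signal fit vs DMSO baseline.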

KRT18 (gene 3875) = assay: BSK_BF4T_Keratin818: BioMAP Diversity Plus: BF4T Assay for Keratin 818 Biomarker Activity (AID 2284266); conditions: primary human bronchial epithelial cells with fibroblasts
In short: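 Keratin 8/18 levels quantified by ELISA after 24 h chemical treatment of bronchial epithelial cell/dermal fibroblast co-cultures, fitted in positive direction relative to DMSO. Parallel SRB staining tracks overt cytotoxicity.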

[5] = BSK_MyoF_SRB: Viability Assessment in the BioMAP Diversity Plus: MyoF Assay (AID 2284267); conditions: primary human lung fibroblasts;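 further: total protein by SRB absorbance in parallel cultures as cytotoxicity measure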
In short: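 Lung fibroblast cultures, 24 h post-dose; fix 10% TCA, stain 0.1% SRB, read 560 nm. Signal = total protein as cytotoxicity measure; fitted relative to DMSO negative control.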

[6] = read-out: Matrix Metallopeptidase 1 (MMP1), MMP1 (gene 4312); assay: BSK_MyoF_MMP1: BioMAP Diversity Plus: MyoF Assay for Matrix Metallopeptidase 1 (MMP1) Biomarker Activity (AID 2284268); conditions: primary human lung fibroblasts
In short: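 Cells: human lung fibroblasts. Exposure: 24 h chemical dosing. Detection: ELISA for MMP1. Analysis: upward fitting against DMSO negative control.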

[7] = read-out: TIMP metallopeptidase inhibitor 1 (TIMP1), TIMP1 (gene 7076); assay: BSK_MyoF_TIMP1: BioMAP Diversity Plus: MyoF Assay for TIMP metallopeptidase inhibitor 1 (TIMP1) Biomarker Activity (AID 2284269); conditions: primary human lung fibroblasts
In short: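 TIMP-1 levels were determined by ELISA in human lung fibroblasts treated for 24 h. DMSO served as negative control and baseline for upward curve fitting.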

[8] = read-out: Matrix Metallopeptidase 3 (MMP3), MMP3 (gene 4314); assay: BSK_BF4T_MMP3: BioMAP Diversity Plus: BF4T Assay for Matrix Metallopeptidase 3 (MMP3) Biomarker Activity (AID 2284271); conditions: primary human bronchial epithelial cells with fibroblasts
In short: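 MMP-3 level read by ELISA after 24 h chemical exposure of bronchial epithelial cell/dermal fibroblast co-cultures, fitted upward relative to DMSO. Parallel cultures stained with 0.1% SRB after TCA fixation gauge overt cytotoxicity.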

[9] = read-out: Tissue plasminogen activator (tPA), PLAT (gene 5327); assay: BSK_BF4T_tPA: BioMAP Diversity Plus: BF4T Assay for Tissue plasminogen activator (tPA) Biomarker Activity (AID 2284272); conditions: primary human bronchial epithelial cells with fibroblasts
In short: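 tPA level quantified by ELISA at 24 h post-treatment in bronchial epithelial/dermal fibroblast co-cultures, gain of signal scored against DMSO baseline. Parallel cultures stained with 0.1% SRB (560 nm) to flag overt cytotoxicity.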

[10] = read-out: Plasminogen Activator Inhibitor-1 (PAI1), SERPINE1 (gene 5054); assay: BSK_BF4T_PAI1: BioMAP Diversity Plus: BF4T Assay for Plasminogen Activator Inhibitor-1 (PAI1) Biomarker Activity (AID 2284273); conditions: primary human bronchial epithelial cells with fibroblasts
In short: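 PAI-1 levels quantified by ELISA 24 h post-dosing in bronchial epithelial cell plus dermal fibroblast cultures. Signal gain referenced to DMSO baseline. Sulforhodamine B total-protein staining of parallel wells checked cytotoxicity.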

[11] = BSK_BF4T_SRB: Viability Assessment in the BioMAP Diversity Plus: BF4T Assay (AID 2284274); conditions: primary human bronchial epithelial cells with fibroblasts
In short: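 Cytotoxicity measured as total protein: cells fixed with 10% TCA, stained with 0.1% SRB, read at 560 nm. Bronchial epithelial/dermal fibroblast co-culture, 24 h after dosing, with positive-direction fitting relative to DMSO.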

[12] = read-out: urokinase Plasminogen Activator (uPA), PLAU (gene 5328); assay: BSK_BF4T_uPA: BioMAP Diversity Plus: BF4T Assay for urokinase Plasminogen Activator (uPA) Biomarker Activity (AID 2284275); conditions: primary human bronchial epithelial cells with fibroblasts
In short: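 uPA levels measured by ELISA at 24 hours in BF4T cultures (bronchial epithelial cells plus dermal fibroblasts) and compared with DMSO; cytotoxicity tracked in parallel cultures by sulforhodamine B staining.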

[13] = read-out: Matrix Metallopeptidase 9 (MMP9), MMP9 (gene 4318); assay: BSK_BF4T_MMP9: BioMAP Diversity Plus: BF4T Assay for Matrix Metallopeptidase 9 (MMP9) Biomarker Activity (AID 2284276); conditions: primary human bronchial epithelial cells with fibroblasts
In short: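 MMP-9 levels were measured by ELISA after 24 h exposure of bronchial epithelial cell/dermal fibroblast co-cultures, with DMSO as baseline. Parallel cultures were stained with 0.1% SRB after TCA fixation, read at 560 nm, to flag overt cytotoxicity.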

[14] = read-out: Interleukin-8 (IL8), CXCL8 (gene 3576); assay: BSK_IMphg_IL8: BioMAP Diversity Plus: IMphg Assay for Interleukin-8 (IL8) Biomarker Activity (AID 2284277); conditions: primary human endothelial cells with macrophages
In short: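 IL-8 levels were measured by ELISA 24 h after dosing in primary human venular endothelial cell–macrophage cultures, referenced to DMSO; parallel SRB staining monitored overt cytotoxicity.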

[15] = read-out: Intercellular Adhesion Molecule 1 (ICAM1), ICAM1 (gene 3383); assay: BSK_BE3C_ICAM1: BioMAP Diversity Plus: BE3C Assay for Intercellular Adhesion Molecule 1 (ICAM1) Biomarker Activity (AID 2284278); conditions: primary human bronchial epithelial cells
In short: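 ELISA read-out of ICAM-1 on human lung bronchial epithelial primary cells, 24 h post-dosing; positive-direction curve fit, DMSO = baseline. SRB total-protein staining of parallel cultures flagged overt cytotoxicity.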

[16] = read-out: Interferon-inducible T-cell alpha chemoattractant (ITAC), CXCL11 (gene 6373); assay: BSK_BE3C_ITAC: BioMAP Diversity Plus: BE3C Assay for Interferon-inducible T-cell alpha chemoattractant (ITAC) Biomarker Activity (AID 2284279); conditions: primary human bronchial epithelial cells
In short: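 The assay measures I-TAC levels by ELISA in human primary bronchial epithelial cell cultures 24 hours after chemical treatment. Values reflect signal increase over the DMSO baseline.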

[17] = read-out: Matrix Metallopeptidase 1 (MMP1), MMP1 (gene 4312); assay: BSK_BF4T_MMP1: BioMAP Diversity Plus: BF4T Assay for Matrix Metallopeptidase 1 (MMP1) Biomarker Activity (AID 2284270); conditions: primary human bronchial epithelial cells with fibroblasts
In short: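 MMP-1 quantified by ELISA in primary human bronchial epithelial/dermal fibroblast co-cultures, 24 hours post-dosing, with DMSO as baseline; parallel sulforhodamine B staining (560 nm) tracks overt cytotoxicity.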

Measured: AC50

O=C(O)C(F)(F)C(F)(F)F
inactive: [1] | [2] | [3] | [4] | Decorin, DCN (gene 1634) | KRT18 (gene 3875) | [5] | [6] | [7] | [8] | [9] | [10] | [11] | [12] | [13] | [14] | [15] | [16]

O=C(O)C=C(C(F)(F)F)C(F)(F)F
active: [9] 8.23 µM and 1.27 µM | [14] 6.29 µM and 10.8 µM
inactive: [1] | [2] | [4] | Decorin, DCN (gene 1634) | KRT18 (gene 3875) | [5] | [17] | [8] | [10] | [11] | [12] | [13] | [15] | [16]

C=CC(=O)OCC(F)(F)C(F)(F)C(F)(F)C(F)(F)C(F)(F)C(F)(F)C(F)(F)F
inactive: [1] | [2] | [4] | Decorin, DCN (gene 1634) | KRT18 (gene 3875) | [5] | [8] | [9] | [10] | [11] | [12] | [13] | [14] | [15] | [16]

CS(C)(=O)=O
inactive: [2] | Decorin, DCN (gene 1634) | [5] | [6] | [7]

CCN(CC)c1ccc2c(C)cc(=O)oc2c1
inactive: [2] | Decorin, DCN (gene 1634) | [5]

FC(F)(F)C(F)(F)C(F)(F)N(C(F)(F)C(F)(F)C(F)(F)F)C(F)(F)C(F)(F)C(F)(F)F
inactive: [1] | [2] | [4] | Decorin, DCN (gene 1634) | KRT18 (gene 3875) | [5] | [7] | [8] | [9] | [10] | [11] | [12] | [13] | [14] | [15] | [16]

FC(F)(I)C(F)(F)C(F)(F)C(F)(F)I
inactive: [10] | [14]
active: [1] 45.7 µM and 47.8 µM and 51.6 µM | [2] 57.5 µM and 48 µM and 48.5 µM | [4] 55.2 µM and 45.6 µM and 47.3 µM | Decorin, DCN (gene 1634) 45.8 µM and 45.9 µM and 54.5 µM | KRT18 (gene 3875) 46.6 µM and 47.8 µM and 47.4 µM | [5] 46.5 µM and 53 µM and 53.4 µM | [8] 49.7 µM and 50.4 µM and 51.2 µM | [9] 39.8 µM and 46.2 µM and 48.8 µM | [10] 45.8 µM and 47.3 µM | [11] 51.3 µM and 50.7 µM and 46.5 µM | [12] 49.9 µM and 53.8 µM and 46.2 µM | [13] 54.1 µM and 47 µM and 46.8 µM | [14] 1.19 µM | [15] 44.1 µM and 41.4 µM and 55.3 µM | [16] 46.2 µM and 51.9 µM and 49.2 µM

O[Si](c1ccccc1)(c1ccccc1)c1ccccc1
active: [2] 8.82 µM | [5] 23.8 µM
inactive: Decorin, DCN (gene 1634)

FC1CC(F)(F)C(F)(F)C1(F)F (stereo not given)
inactive: [1] | [2] | [4] | Decorin, DCN (gene 1634) | KRT18 (gene 3875) | [5] | [8] | [9] | [10] | [11] | [12] | [13] | [14] | [15] | [16]

OCCCC(F)(F)C(F)(F)C(F)(F)F
inactive: [1] | [2] | [4] | Decorin, DCN (gene 1634) | KRT18 (gene 3875) | [5] | [8] | [9] | [10] | [11] | [12] | [13] | [14] | [15] | [16]

CC(CCl)OP(=O)(OC(C)CCl)OC(C)CCl (stereo not given)
inactive: [2] | Decorin, DCN (gene 1634) | [5] | [6] | [7]

C=CC/C=C/C/C=C/C/C=C/C
inactive: [2] | Decorin, DCN (gene 1634) | [5] | [7]

O=P(O)(O)OCCC(F)(F)C(F)(F)C(F)(F)C(F)(F)C(F)(F)C(F)(F)F
inactive: [1] | [2] | [4] | Decorin, DCN (gene 1634) | KRT18 (gene 3875) | [5] | [8] | [9] | [10] | [11] | [12] | [13] | [14] | [15] | [16]

CCCCCCCOC(=O)c1ccccc1C(=O)OCCCCCCC
inactive: [2] | Decorin, DCN (gene 1634) | [5] | [6] | [7]

CCCCNc1ccccc1
inactive: [2] | Decorin, DCN (gene 1634) | [5]

CCCCOCCOCCOC(=O)CCCCC(=O)OCCOCCOCCCC
inactive: [2] | Decorin, DCN (gene 1634) | [5]

FC(F)(F)C(F)(F)C(F)(F)C(F)(F)C(F)(F)CCI
inactive: [1] | [2] | [4] | Decorin, DCN (gene 1634) | KRT18 (gene 3875) | [5] | [17] | [8] | [9] | [10] | [11] | [12] | [13] | [14] | [15] | [16]

O=C(O)C(F)(F)C(F)(F)C(F)(F)C(F)(F)F
inactive: [1] | [2] | [4] | Decorin, DCN (gene 1634) | KRT18 (gene 3875) | [5] | [7] | [8] | [9] | [10] | [11] | [12] | [13] | [14] | [15] | [16]
